The whole screen tested about 5,500 compounds, of which about 2,000 (36%) were called active. Another 18% or so got no clear call; they are omitted. No stated cut-off is given here; in the data, active means normalized growth mostly below about 0.91 (no sharp cut-off); inconclusive means no clear call, values can overlap the other calls; inactive means mostly above about 0.92. The list shows a part of the results.
Assay: chemical genetic growth profiling, strain panel (AID 1159580);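 further: tested at 20 µM; growth read once vehicle control cultures reached saturation at 30 °C; 1 = growth at the plate median or of vehicle wells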
Conditions: S. cerevisiae deletion strains, growth OD
[1] = locus YAL040C, strain CLN3, stronger effect = lower value
[2] = locus YCL061C, strain MRC1 (second series), stronger effect = lower value
[3] = locus YDR363W, strain ESC2, stronger effect = lower value
[4] = locus YER002W, strain NOP16, stronger effect = lower value
[5] = locus YGR229C, strain SMI1, stronger effect = lower value
[6] = locus YMR307W, strain GAS1, stronger effect = lower value
[7] = locus YNL175C, strain NOP13, stronger effect = lower value
[8] = locus YNL197C, strain WHI3, stronger effect = lower value
[9] = locus YNL224C, strain SQS1, stronger effect = lower value
[10] = locus YOR083W, strain WHI5 (second series), stronger effect = lower value

Measured: normalized growth

CN[C@H](CC(C)C)C(=O)N[C@H]1C(=O)N[C@@H](CC(N)=O)C(=O)N[C@H]2C(=O)N[C@H]3C(=O)N[C@H](C(=O)N[C@H](C(=O)O)c4cc(O)cc(O)c4-c4cc3ccc4O)[C@H](O)c3ccc(c(Cl)c3)Oc3cc2cc(c3O[C@@H]2O[C@H](CO)[C@@H](O)[C@H](O)[C@H]2O[C@H]2C[C@](C)(N)[C@H](O)[C@H](C)O2)Oc2ccc(cc2Cl)[C@H]1O
inactive: [1] 0.985 | [2] 1.01 | [3] 1.01 | [4] 1.01 | [5] 1.03 | locus YMR263W, strain SAP30, stronger effect = lower value 0.997 | [6] 1 | locus YNL153C, strain GIM3, stronger effect = lower value 0.984 | [7] 1.01 | [8] 1.03 | [9] 0.991 | [10] 0.985

CCCN(CCC)CCc1cccc2c1CC(=O)N2
inactive: locus YAL021C, strain ccr4, stronger effect = lower value 0.978 | locus YAL026C, strain drs2, stronger effect = lower value 0.979 | locus YAL030W, strain snc1, stronger effect = lower value 0.981 | [1] 1.03 | locus YBL061C, strain skt5, stronger effect = lower value 0.963 | locus YBR009C, strain hhf1, stronger effect = lower value 0.984 | locus YBR023C, strain chs3, stronger effect = lower value 0.962 | locus YBR171W, strain sec66, stronger effect = lower value 0.96 | locus YBR231C, strain swc5, stronger effect = lower value 0.99 | locus YBR279W, strain paf1, stronger effect = lower value 0.977 | locus YCL011C, strain gbp2, stronger effect = lower value 0.981 | locus YCL016C, strain dcc1, stronger effect = lower value 0.964 | [2] 0.997 | locus YCL061C, strain MRC1, stronger effect = lower value 0.965 | locus YCL069W, strain vba3, stronger effect = lower value 0.966 | locus YCR088W, strain abp1, stronger effect = lower value 0.969 | locus YDL005C, strain med2, stronger effect = lower value 0.977 | locus YDL040C, strain nat1, stronger effect = lower value 0.977 | locus YDR001C, strain nth1, stronger effect = lower value 0.968 | locus YDR069C, strain doa4, stronger effect = lower value 0.983 | locus YDR137W, strain rgp1, stronger effect = lower value 0.951 | locus YDR159W, strain sac3, stronger effect = lower value 0.966 | locus YDR195W, strain ref2 0.949 | locus YDR297W, strain sur2, stronger effect = lower value 0.978 | locus YDR334W, strain swr1, stronger effect = lower value 0.954 | locus YDR335W, strain msn5, stronger effect = lower value 0.969 | [3] 1.03 | locus YDR392W, strain spt3, stronger effect = lower value 0.96 | locus YEL003W, strain gim4, stronger effect = lower value 0.973 | locus YEL037C, strain rad23, stronger effect = lower value 0.971 | locus YEL061C, strain CIN8 (second series), stronger effect = lower value 0.981 | [4] 1.02 | locus YER015W, strain faa2, stronger effect = lower value 0.987 | locus YER016W, strain bim1, stronger effect = lower value 0.975 | locus YER111C, strain swi4, stronger effect = lower value 0.955 | locus YER155C, strain BEM2 (second series), stronger effect = lower value 0.959 | locus YFR010W, strain ubp6, stronger effect = lower value 0.967 | locus YGL167C, strain pmr1, stronger effect = lower value 0.963 | locus YGL173C, strain kem1, stronger effect = lower value 0.969 | locus YGL227W, strain vid30, stronger effect = lower value 0.972 | locus YGL240W, strain doc1, stronger effect = lower value 0.991 | locus YGL253W, strain hxk2, stronger effect = lower value 0.993 | locus YGR078C, strain PAC10, stronger effect = lower value 0.988 | [5] 1.04 | locus YHR013C, strain ard1, stronger effect = lower value 0.94 | locus YHR027C, strain rpn1, stronger effect = lower value 0.959 | locus YHR030C, strain SLT2, stronger effect = lower value 0.947 | locus YHR079C, strain IRE1, stronger effect = lower value 0.941 | locus YHR142W, strain chs7, stronger effect = lower value 0.952 | locus YJL092W, strain hpr5, stronger effect = lower value 0.966 | locus YJL095W, strain BCK1 (second series), stronger effect = lower value 0.972 | locus YJL095W, strain BCK1, stronger effect = lower value 1.01 | locus YJL115W, strain asf1, stronger effect = lower value 0.958 | locus YJL129C, strain trk1, stronger effect = lower value 0.973 | locus YJL154C, strain vps35, stronger effect = lower value 0.974 | locus YJL164C, strain tpk1, stronger effect = lower value 0.981 | locus YJL166W, strain qcr8, stronger effect = lower value 0.988 | locus YJL187C, strain SWE1, stronger effect = lower value 0.976 | locus YJR066W, strain TOR1, stronger effect = lower value 0.94 | locus YJR075W, strain HOC1, stronger effect = lower value 1.01 | locus YKL160W, strain elf1, stronger effect = lower value 0.978 | locus YKR026C, strain gcn3, stronger effect = lower value 0.968 | locus YKR091W, strain srl3, stronger effect = lower value 0.983 | locus YLL001W, strain dnm1, stronger effect = lower value 0.977 | locus YLL026W, stronger effect = lower value 0.981 | locus YLL041C, strain sdh2, stronger effect = lower value 0.974 | locus YLR027C, strain aat2, stronger effect = lower value 0.972 | locus YLR113W, strain HOG1, stronger effect = lower value 1.03 | locus YLR221C, strain rsa3, stronger effect = lower value 0.975 | locus YLR258W, strain gsy2, stronger effect = lower value 0.979 | locus YLR262C, strain YPT6 (second series), stronger effect = lower value 0.976 | locus YLR320W, strain mms22, stronger effect = lower value 0.969 | locus YLR342W, strain FKS1, stronger effect = lower value 0.981 | locus YLR357W, strain rsc2, stronger effect = lower value 0.961 | locus YLR370C, strain arc18, stronger effect = lower value 0.96 | locus YLR384C, strain iki3, stronger effect = lower value 0.969 | locus YML120C, strain ndi1, stronger effect = lower value 0.972 | locus YMR058W, strain fet3, stronger effect = lower value 0.977 | locus YMR125W, strain sto1, stronger effect = lower value 0.967 | locus YMR129W, stronger effect = lower value 0.969 | locus YMR205C, strain PFK2, stronger effect = lower value 0.965 | locus YMR231W, strain pep5, stronger effect = lower value 0.975 | [6] 0.95 | locus YNL071W, strain lat1, stronger effect = lower value 0.984 | locus YNL128W, strain TEP1, stronger effect = lower value 0.989 | [7] 1.01 | locus YNL183C, strain NPR1, stronger effect = lower value 0.966 | [8] 0.999 | locus YNL209W, strain ssb2, stronger effect = lower value 0.97 | [9] 0.988 | locus YNL248C, strain rpa49, stronger effect = lower value 0.955 | locus YNL322C, strain KRE1 (second series), stronger effect = lower value 0.985 | locus YNL322C, strain KRE1, stronger effect = lower value 1.01 | locus YNR049C, strain mso1, stronger effect = lower value 0.966 | locus YOR001W, strain rrp6, stronger effect = lower value 0.972 | locus YOR070C, strain gyp1, stronger effect = lower value 0.974 | locus YOR080W, strain dia2, stronger effect = lower value 0.957 | [10] 1 | locus YOR083W, strain WHI5, stronger effect = lower value 0.975 | locus YOR106W, strain vam3, stronger effect = lower value 0.977 | locus YOR231W, strain MKK1, stronger effect = lower value 0.978 | locus YOR265W, strain rbl2, stronger effect = lower value 0.972 | locus YOR270C, strain vph1, stronger effect = lower value 0.944 | locus YOR290C, strain snf2, stronger effect = lower value 0.953 | locus YPL051W, strain arl3, stronger effect = lower value 0.975 | locus YPL078C, strain atp4, stronger effect = lower value 0.969 | locus YPL106C, strain sse1, stronger effect = lower value 0.99 | locus YPL240C, strain hsp82, stronger effect = lower value 0.976 | locus YPL241C, strain CIN2, stronger effect = lower value 1 | locus YPL256C, strain CLN2, stronger effect = lower value 0.943

Reference: PubChem BioAssay AID1159580 (chemical genetic matrix, 2015)
